The values below come from ChEMBL document CHEMBL1961873, “Compounds: GSK PKIS; Assays: Nanosyn kinase panel” (2012).

Each structure is given as a SMILES string.

Chain of Serine/threonine-protein kinase SIK2 (Homo sapiens) (Q9H0K1 whole entry, looked up): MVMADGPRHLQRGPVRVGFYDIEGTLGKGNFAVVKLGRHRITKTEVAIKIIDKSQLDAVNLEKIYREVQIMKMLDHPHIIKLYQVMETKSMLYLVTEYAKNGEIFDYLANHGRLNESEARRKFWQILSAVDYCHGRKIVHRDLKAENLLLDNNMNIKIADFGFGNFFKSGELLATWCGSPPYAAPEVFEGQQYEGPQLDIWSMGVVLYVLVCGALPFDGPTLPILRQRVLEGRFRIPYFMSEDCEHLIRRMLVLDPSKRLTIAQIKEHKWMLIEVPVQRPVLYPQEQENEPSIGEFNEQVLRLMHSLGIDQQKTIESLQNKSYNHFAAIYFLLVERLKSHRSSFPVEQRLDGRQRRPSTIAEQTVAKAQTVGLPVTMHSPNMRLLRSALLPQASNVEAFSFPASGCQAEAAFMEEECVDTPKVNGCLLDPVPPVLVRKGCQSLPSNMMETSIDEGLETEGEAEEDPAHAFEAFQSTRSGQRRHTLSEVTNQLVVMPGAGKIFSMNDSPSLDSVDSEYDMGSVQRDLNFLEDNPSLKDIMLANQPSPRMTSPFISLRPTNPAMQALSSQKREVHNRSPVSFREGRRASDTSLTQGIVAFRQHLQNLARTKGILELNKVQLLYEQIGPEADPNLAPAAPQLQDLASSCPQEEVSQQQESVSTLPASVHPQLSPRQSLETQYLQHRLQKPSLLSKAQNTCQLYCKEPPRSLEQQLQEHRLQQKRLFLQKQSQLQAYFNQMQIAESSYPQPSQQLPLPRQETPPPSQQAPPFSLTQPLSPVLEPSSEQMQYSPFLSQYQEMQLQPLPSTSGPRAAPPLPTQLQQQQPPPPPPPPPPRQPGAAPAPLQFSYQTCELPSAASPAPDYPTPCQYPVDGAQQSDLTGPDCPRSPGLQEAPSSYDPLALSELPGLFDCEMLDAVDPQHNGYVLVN

The assay concerns the target Serine/threonine-protein kinase SIK2 (Homo sapiens) (UniProt Q9H0K1). The conditions noted are these: at 0.1 µM.
As usually defined, the inhibition is the drop in the measured response relative to a control, in per cent. Turning to `COc1ccc2ncn(-c3cc(O[C@H](C)c4ccccc4Cl)c(C(N)=O)s3)c2c1`, the inhibition stood at 2.04%.

In the case of `C#Cc1cccc(Nc2ncnc3ccc(OCCCCNCCS(C)(=O)=O)cc23)c1`, the inhibition amounted to 5.71%.

As for `NS(=O)(=O)c1ccc(Nc2cc(-c3ccc(O)c(F)c3)n[nH]2)cc1`, the inhibition was -6.2%.

On to `C[C@@H](Oc1cc(-n2cnc3ccc(OCC4CCN(C)CC4)cc32)sc1C(N)=O)c1ccccc1Cl`, for which the inhibition came to 7.32%.

As to `Fc1ccc(-c2ncn(CCCN3CCOCC3)c2-c2ccncc2)cc1`, the inhibition was -2.31%.

With `NS(=O)(=O)c1ccc(N/N=C2\C(=O)Nc3ccc(C(=O)NCCCn4ccnc4)cc32)cc1`, the inhibition is 9.61%.

For the molecule `COc1ccc2cc(-c3c(-c4ccncc4)nc(-c4ccc(S(C)(=O)=O)cc4C)n3C)ccc2c1`, the inhibition came out at 3.7%.

As for `Clc1ccc(CNc2nccc(-c3cnn4ncccc34)n2)cc1`, the inhibition came out at 4.14%.

Turning to `COC(=O)Nc1nc2ccc(Sc3ccc(NC(=O)Nc4cc(C(F)(F)F)ccc4F)cc3)cc2[nH]1`, the inhibition worked out at 4.86%.

Take `Fc1ccc(-c2ncn(C3CCNCC3)c2-c2ccnc(Oc3ccc4c(c3)OCO4)n2)cc1`: the inhibition came out at 2.25%.

On to `Cc1ccc(C(=O)NC(C)C)cc1-c1ccc(C(=O)NCC2CC2)cc1`, for which the inhibition came to 0.37%.

For the molecule `CCS(=O)(=O)c1ccc(OC)c(Nc2ncc(-c3ccccc3Cl)o2)c1`, the inhibition was determined as 1.64%.

In the case of `NC(=O)c1cc(-c2ccncc2)cc(-c2ccccc2)c1N`, the inhibition is 7.44%.

In the case of `c1ccc(-c2n[nH]cc2-c2ccnc(-c3ccc(OCCN4CCOCC4)cc3)c2)nc1`, the inhibition is -6.26%.

With `Cc1ccc(C(=O)NC2CCC2)cc1-c1ccc(C(=O)NCC2CC2)cc1`, the inhibition came out at 1.33%.

For the molecule `CN(c1ccc(NC(=O)Nc2c(Cl)cccc2Cl)cc1)c1ccnc(Nc2cccc(CS(C)(=O)=O)c2)n1`, the inhibition turned out to be 9.6%.

`CS(=O)(=O)CCNCc1cc(-c2cc3c(Nc4ccc(OCc5cccc(F)c5)c(Cl)c4)ncnc3s2)cs1`: the inhibition is 7.98%.

Take `Fc1ccc(-c2c(-c3ccncc3)nc3n2CCS3)cc1`: the inhibition was 5.11%.

`Cc1ccc(NC(=O)c2ccoc2)cc1-c1ccc(C(=O)NCC2CC2)cc1`: the inhibition stood at 5.39%.

As to `NS(=O)(=O)c1ccc(N/N=C2\C(=O)Nc3ccc(-c4cnco4)cc32)cc1`, the inhibition is -1.16%.

For the molecule `O=C(Nc1n[nH]c2cc(-c3cc(F)ccc3F)ccc12)C1CC1`, the inhibition stood at 10.9%.

Regarding `Nc1nccc(-c2c(-c3ccc(F)cc3)ncn2C2CCC(O)CC2)n1` (centres undefined), the inhibition is -0.25%.

`C[C@@H](Oc1cc(-n2cnc3ccc(OC4CCN(C)CC4)cc32)sc1C(N)=O)c1ccccc1Cl`: the inhibition was determined as 6.72%.

Turning to `CCS(=O)(=O)c1ccc(OC)c(Nc2ncc(-c3cccc(-c4ccccc4F)c3)o2)c1`, the inhibition is -1.84%.

With `O=C1Nc2ccc(I)cc2C1=Cc1cc(Br)c(O)c(Br)c1`, the inhibition was 4.92%.

Take `COc1cccc(/C=N/Nc2ncnc3c2cnn3-c2cccc(OC)c2)c1`: the inhibition came out at 5.87%.

Take `COc1cc2ncn(-c3cc(OCc4cccs4)c(C(N)=O)s3)c2cc1OC`: the inhibition came out at 6.37%.

Consider `NC(=O)c1ccc(Oc2nccc(-c3c(-c4ccc(F)cc4)ncn3C3CCNCC3)n2)cc1`, for which the inhibition came out at 7.22%.

For the molecule `CN(C)CCCNc1nccc(-c2c(-c3ccc(F)cc3)nn3cc(C(F)(F)F)ccc23)n1`, the inhibition was -1%.

As for `O=C1NC(=O)C(c2cccc(Cl)c2)=C1Nc1ccc(Cl)c(C(=O)O)c1`, the inhibition stood at 10.7%.

As to `NC(=O)Cc1ccccc1Oc1nccc(-c2c(-c3ccc(F)cc3)ncn2C2CCNCC2)n1`, the inhibition was found to be 3.81%.

With `Fc1ccc(-c2ncn(C3CCNCC3)c2-c2ccnc(Oc3ccc(F)c(F)c3)n2)cc1`, the inhibition worked out at 0.78%.

Take `O=C(Nc1n[nH]c2cc(-c3ccccc3)ccc12)C1CC1`: the inhibition turned out to be 5.24%.

Consider `Cc1nnc(-c2ccc(C)c(-c3ccc(C(=O)NCc4ccc(Cl)cc4)cc3)c2)o1`, for which the inhibition came out at 5.11%.
